Reference: PubChem BioAssay (Tox21)
Values without a mark were called inactive. Activity calls are given as the source filed them. Calls follow the shape of the dose curve; as a rule, active = well fitted curve in the direction sought with a large enough effect in the repeat runs; inconclusive = weak or mixed curves; inactive = flat fitted curve, though single readings scatter.

experiment: qHTS assay to test for compound auto fluorescence at 535 nm (green) in HepG2 cells (AID 720675); details: green autofluorescence 485/535 nm, 1 h; series mostly up to 91.3 µM; fluorescence, % of fluorescein control: at the top concentration
Source text: National Center for Advancing Translational Sciences [NCATS]
NIH Chemical Genomics Center [NCGC]
U.S. Environmental Protection Agency [EPA]
National Institutes of Environmental Health Sciences [NIEHS]
National Toxicology Program [NTP]
U.S. Food and Drug Administration [FDA]
Compound auto fluorescence often interferes with screening of the compound library against various biological targets and signaling pathways. Some of these compounds may have fluorophoric properties. Such properties may interfere with the assay outputs resulting in false positives and/or negatives. To decrease such complications and ensure the compound activities are relevant in terms of biological response, the Tox21 10K compound library was screened for auto fluorescence.
From the fluorophores used as reporter signals in our screening assays, the auto fluorescence equivalencies of compounds against three fluorophores have been evaluated: Triamterene, Fluorescein and Rose Bengal sodium for blue, green and red fluorescence, respectively. The fluorescence intensities were measured using Excitation/Emission wavelengths at 405/460nm, 485/535nm and 540/590nm for blue, green and red labels, respectively. This assay includes the green fluorescence data.
Tox21 Assay Protocol Summary:
2,000 HepG2 cells in 5 uL of culture medium (MEM containing 10% FBS) per well were dispensed into black wall/clear bottom 1536-well plates using a Multidrop Combi Dispenser (ThermoFisher Scientific, Waltham, MA). The assay plates were incubated overnight at 37 C to allow cell attachment to the well bottom, followed by the transfer of 23 nL compound or DMSO vehicle by a pintool work station (Kalypsys , San Diego, CA). After the assay plates were incubated for 1 hr at 37 C and 5% CO2, fluorescence intensities in the assay plates were measured by an Envision (PerkinElmer, Shelton, CT) plate reader using three labels for measuring blue, green and red fluorescence at […] 460, 535 and 590 nm respectively.
% is scaled to controls: 0 for no effect and ±100 for the full control effect.

**Q.** For CCOc1ccc(O)cc1, which “fluorescence, % of fluorescein control” value is on record?
**A.** 0.129%

**Q.** Which “fluorescence, % of fluorescein control” value does the source give for Cc1cc(N)c2cc(NC(=O)Nc3ccc4nc(C)cc(N)c4c3)ccc2n1 here?
**A.** -0.123% [at 46 µM]

**Q.** With CC1=CC[C@H](C(C)C)C=C1 as the compound, how does the “fluorescence, % of fluorescein control” value read?
**A.** 0.0181%

**Q.** For O=C(c1ccc(F)cc1)C1CCN(CCn2c(=S)[nH]c3ccccc3c2=O)CC1, which “fluorescence, % of fluorescein control” value is on record?
**A.** -0.0117% [at 46 µM]

**Q.** With O=C(NCCO[N+](=O)[O-])c1cccnc1 as the compound, how does the “fluorescence, % of fluorescein control” value read?
**A.** 0.0862% [at 46 µM]

**Q.** For CCCCC/C=C\C/C=C\CCCCCCCC(=O)NC(C)c1ccccc1 (stereo not given), which “fluorescence, % of fluorescein control” value is on record?
**A.** -0.0107% [at 46 µM]

**Q.** With Cc1oc2c(NC(=O)c3c(Cl)cccc3Cl)cccc2c1C(C)(C)O as the compound, how does the “fluorescence, % of fluorescein control” value read?
**A.** -0.011%

**Q.** Which fluorescence, % of fluorescein control does the source give for O=C(O)CNCC(=O)O here?
**A.** -0.0488% [at 3.72 µM]

**Q.** For CCN(CC)CCOC(=O)C(Cc1cccc2ccccc12)CC1CCCO1 (stereo not given), which fluorescence, % of fluorescein control is on record?
**A.** 0.0388% [at 18.6 µM]

**Q.** Which “fluorescence, % of fluorescein control” value does the source give for O=C1C(O)=C(O)C(=O)C(O)=C1O here?
**A.** 0.0024% [at 46 µM]

**Q.** With O=[N+]([O-])c1ccc(NCCO)c(OCCO)c1 as the compound, how does the “fluorescence, % of fluorescein control” value read?
**A.** -0.0023%

**Q.** With Nc1cccc([N+](=O)[O-])c1 as the compound, how does the “fluorescence, % of fluorescein control” value read?
**A.** -0.0049%

**Q.** Which “fluorescence, % of fluorescein control” value does the source give for Cc1ccccc1S(=O)(=O)O here?
**A.** 0.189% [at 95.7 µM]

**Q.** For C=CC(=O)OCCOc1ccccc1, which “fluorescence, % of fluorescein control” value is on record?
**A.** -0.0126%

**Q.** Which “fluorescence, % of fluorescein control” value does the source give for O=C1CCC(=O)O1 here?
**A.** 0.0239%

**Q.** For CCCCc1ncc(/C=C(\Cc2cccs2)C(=O)O)n1Cc1ccc(C(=O)O)cc1, which “fluorescence, % of fluorescein control” value is on record?
**A.** 0.0184% [at 46 µM]

**Q.** For O=C1c2ccccc2S(=O)(=O)N1CCCCN1CCN(c2ncccn2)CC1, which “fluorescence, % of fluorescein control” value is on record?
**A.** -0.0247% [at 46 µM]

**Q.** With C=C1[C@H]2CC[C@@H]3[C@H]2C(C)(C)CCC[C@]13C as the compound, how does the “fluorescence, % of fluorescein control” value read?
**A.** -0.126%

**Q.** With CCOc1ccc(N)c([N+](=O)[O-])c1 as the compound, how does the “fluorescence, % of fluorescein control” value read?
**A.** -0.0031%

**Q.** Which “fluorescence, % of fluorescein control” value does the source give for COC(=O)c1ccc(I)cc1S(=O)(=O)NC(=O)Nc1nc(C)nc(OC)n1 here?
**A.** -0.007%

**Q.** For CC1(c2ccccc2)OC(C(=O)O)=CC1=O (stereo not given), which “fluorescence, % of fluorescein control” value is on record?
**A.** 0.0479% [at 46 µM]

**Q.** Which “fluorescence, % of fluorescein control” value does the source give for OC(C#CCN1CCCC1)(c1ccccc1)c1ccccc1 here?
**A.** 0.0045% [at 46 µM]

**Q.** With CCN(CC)CCOC(=O)C(c1ccccc1)C1CCCCC1 (stereo not given) as the compound, how does the “fluorescence, % of fluorescein control” value read?
**A.** -0.139% [at 46 µM]

**Q.** With CCO[Si](CCCCl)(OCC)OCC as the compound, how does the “fluorescence, % of fluorescein control” value read?
**A.** -0.0328%

**Q.** With CCC(C)c1cc(C(C)(C)C)c(O)c(C(C)(C)C)c1 (stereo not given) as the compound, how does the “fluorescence, % of fluorescein control” value read?
**A.** -0.0081%

**Q.** With CCCCCCCCO[C@@H]1O[C@H](CO)[C@@H](O)[C@H](O)[C@H]1O as the compound, how does the “fluorescence, % of fluorescein control” value read?
**A.** -0.148%

**Q.** Which “fluorescence, % of fluorescein control” value does the source give for C=C(C)C(=O)OCCOCC here?
**A.** 0.0036%

**Q.** For OCc1cc(C(O)CNCCCCCCOCCCCc2ccccc2)ccc1O (stereo not given), which Potency is on record?
**A.** inactive

**Q.** With CCOCC(O)COc1ccc(NC(=O)CC[S+](C)C)cc1 (stereo not given) as the compound, how does the “fluorescence, % of fluorescein control” value read?
**A.** 0.0199% [at 46 µM]

**Q.** Which “fluorescence, % of fluorescein control” value does the source give for C[C@@H]1C[C@H]2O[C@@]3(O[C@@H]2C(C)(C)O)[C@H](O)[C@@]2(C)[C@@H]4CC[C@H]5C(C)(C)[C@@H](O[C@@H]6OC[C@@H](O)[C@H](O)[C@H]6O)CC[C@@]56C[C@@]46CC[C@]2(C)[C@@H]13 here?
**A.** -0.0014%

**Q.** For COCC(C)OC(C)=O (stereo not given), which “fluorescence, % of fluorescein control” value is on record?
**A.** 0.0361%

**Q.** For CCCCc1nc2cccnc2n1Cc1ccc(-c2ccccc2-c2nnn[nH]2)cc1, which “fluorescence, % of fluorescein control” value is on record?
**A.** -0.0028%

**Q.** Which “fluorescence, % of fluorescein control” value does the source give for COc1cccc(N(C)C(=S)Oc2ccc3c(c2)CCCC3)n1 here?
**A.** 0.0221% [at 46 µM]

**Q.** With C[C@H]1C[C@H]2[C@@H]3CCC4=CC(=O)C=C[C@]4(C)[C@@]3(Cl)[C@@H](O)C[C@]2(C)[C@@]1(O)C(=O)CO as the compound, how does the “fluorescence, % of fluorescein control” value read?
**A.** 0.0032% [at 46 µM]

**Q.** Which “fluorescence, % of fluorescein control” value does the source give for CCN(CC)CCNc1ccc(CNC=O)c2sc3ccc(OC)cc3c(=O)c12 here?
**A.** 0.188%

**Q.** For Nc1ccc(N)c2c1C(=O)c1ccccc1C2=O, which “fluorescence, % of fluorescein control” value is on record?
**A.** -0.433%

**Q.** For O=C(O)c1ccc(-n2nc(-c3ccccc3O)nc2-c2ccccc2O)cc1, which “fluorescence, % of fluorescein control” value is on record?
**A.** 0.0236% [at 46 µM]

**Q.** Which “fluorescence, % of fluorescein control” value does the source give for CC1=CC=C(C(C)C)CC1 here?
**A.** -0.0045%

**Q.** For CN(C)CCN(Cc1ccccc1)c1ccccn1, which “fluorescence, % of fluorescein control” value is on record?
**A.** -0.0614% [at 46 µM]

**Q.** With CC[N+](C)(CC)CCOC(=O)C(O)(c1ccccc1)C1CCCCC1 (stereo not given) as the compound, how does the “fluorescence, % of fluorescein control” value read?
**A.** 0.0127% [at 46 µM]
